Results on 31 molecules are retold here after PubChem BioAssay (NCATS).

In assay [1] the target is Glutathione peroxidase 1 (Homo sapiens) (UniProt P07203). Description: Primary qHTS Assay for Inhibitors of Recombinant Selenoprotein Glutathione Peroxidase 1 (GPX1) (AID 1845191). Further: nearly all actives have a fitted effect of over 65% in size. Further: potency means the concentration at half of the fitted maximal effect. On activity, negative = inhibition: on the % scale 0 is the no-effect control and ±100 the full control effect. The procedure, abridged: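 GPX1 10 nM, GR 100 nM, GSH 1 mM, NADPH 0.5 mM, CHP 0.5 mM (final). 30-min cpd preincubation, RT. Ex340/Em450 read t=0, t=15 min.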
Sequence of Glutathione peroxidase 1 (Homo sapiens) (P07203 whole entry, looked up): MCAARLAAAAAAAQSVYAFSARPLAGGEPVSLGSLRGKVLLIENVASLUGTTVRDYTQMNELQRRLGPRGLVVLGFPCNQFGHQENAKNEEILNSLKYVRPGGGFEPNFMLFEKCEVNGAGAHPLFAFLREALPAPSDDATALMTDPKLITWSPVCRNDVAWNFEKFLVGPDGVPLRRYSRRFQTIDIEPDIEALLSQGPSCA
Background: Quantitative high-throughput screening tests each substance at several concentrations.

For assay [2], the target named is Phospholipid hydroperoxide glutathione peroxidase GPX4 (Homo sapiens) (UniProt P36969). Description: Primary qHTS Assay for Inhibitors of Recombinant Selenoprotein Glutathione Peroxidase 4 (GPX4) (AID 1845192). Further: nearly all actives have a fitted effect of over 65% in size. Further: potency means the concentration at half of the fitted maximal effect. On activity change, negative = inhibition: series mostly up to about 50 µM; on the % scale 0 is the no-effect control and ±100 the full control effect. A digest of the protocol:
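qHTS, GR-coupled: GPX4 200 nM + cpd 30 min RT → GSH 1 mM, NADPH 0.5 mM, GR 100 nM → CHP 0.5 mM start; fluor 340/450 at t0 and t15 min; no-enzyme wells as control.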

The target in assay [3] is Luciferin 4-monooxygenase (Photinus pyralis) (UniProt P08659). Nature of the assay: Primary firefly luciferase (FLuc) qHTS assay for identification of artifact compounds. (AID 1845220). Further: nearly all actives have a fitted effect of over 60% in size.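 On activity change, negative = inhibition: series mostly up to about 54 µM; plate controls were DMSO vehicle for no effect and no enzyme for full effect.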 A digest of the protocol:
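In this counter-screen for luciferase artifacts, test compounds met substrate (10 uM each luciferin and ATP) before 10 nM enzyme started the reaction. Light output was measured 5 min later.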

A short description of assay [4]: Primary fluorescence-based thiol-reactive (MSTI) qHTS assay for identification of artifact compounds. (AID 1845221).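 Further: series mostly up to about 54 µM; thiol-reactive compounds lower the probe fluorescence signal; nearly all actives have a fitted effect of over 65% in size.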 The procedure, abridged: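 A multi-concentration qHTS design tested compounds against 4 uM MSTI, pH 7.4 phosphate-buffered saline. Plates were protected from light for 1 h at room temperature before imaging fluorescence.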
Assay [5] has as its system Nanoluciferase (engineered Oplophorus gracilirostris luciferase). Nature of the assay: Primary Nanoluciferase (NLuc) qHTS assay for identification of artifact compounds. (AID 1845222).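 Further: NLuc secreted into diluted conditioned medium of S16 cells; series mostly up to about 54 µM.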 The procedure, abridged:
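Using secreted nanoluciferase in S16 culture medium (0.22 um filtered, 1:55 dilution), compounds were preincubated 15 min at RT. Signal was generated with Nano-Glo reagent (1:100) over 5 min.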

Assay [6] is described as follows: Primary redox qHTS assay for identification of artifact compounds. (AID 1845223).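 Further: 0% = DMSO and 100% = reference compound.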 A digest of the protocol:
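Redox-cycling detection via DTT (250 uM final) oxidation coupled to Amplex Red (25 uM)/HRP (250 mU/mL) in HBSS. 15 min preincubation plus 30 min after DTT, room temperature. Ex/Em 525/598 nm; 4-parameter Hill fit against DMSO and 10 uM DA3003.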

SMILES strings stand for the structures. Values joined by “and” are separate entries in the source; they are usually repeats but may differ in a detail not shown here. Identical values can stand only once. Results filed as inconclusive are left out. A structure can be active in one record and inactive in another. Active and inactive are the calls of the source. The call rests on the fitted dose curve; in most records, active means well fitted curve in the direction sought with a large enough effect; inconclusive means small, poorly fitted or top-dose-only effect, or another doubt; inactive means no such curve, though single readings can be large; an effect the other way counts as inactive or inconclusive.

Sequence of Phospholipid hydroperoxide glutathione peroxidase GPX4 (Homo sapiens) (P36969 whole entry, looked up): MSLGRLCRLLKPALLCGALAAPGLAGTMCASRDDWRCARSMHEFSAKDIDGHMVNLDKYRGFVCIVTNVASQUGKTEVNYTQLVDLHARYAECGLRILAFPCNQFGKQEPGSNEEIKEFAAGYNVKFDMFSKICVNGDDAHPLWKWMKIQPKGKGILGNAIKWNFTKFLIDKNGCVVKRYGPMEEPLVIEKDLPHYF

In the case of `NCCCCCCCCCCN`, the Potency result in assay [1] and in assay [2] was “inactive” throughout.
Consider `CCC(CO)Nc1nc(NCc2ccccc2)c2ncn(C(C)C)c2n1` (stereo not given), for which the Potency entry in assay [1] and in assay [2] was “inactive” in each case.
`O=C(Nc1cccc(C(=O)Nc2ccc(S(=O)(=O)O)c3cc(S(=O)(=O)O)cc(S(=O)(=O)O)c23)c1)Nc1cccc(C(=O)Nc2ccc(S(=O)(=O)O)c3cc(S(=O)(=O)O)cc(S(=O)(=O)O)c23)c1`: the Potency entry in assay [1] and in assay [2] was “inactive” throughout.
With `Cc1onc(-c2c(F)cccc2Cl)c1C(=O)N[C@@H]1C(=O)N2[C@@H]1SC(C)(C)[C@@H]2C(=O)O`, the Potency result in assay [1], in assay [2], in assay [3] and in assay [5] was “inactive” each time. The call in assay [4] was inactive.
In the case of `CC1(C)S[C@@H]2[C@H](NC(=O)[C@H](NC(=O)N3CCN(S(C)(=O)=O)C3=O)c3ccccc3)C(=O)N2[C@H]1C(=O)O`, the Potency result in assay [1], in assay [2], in assay [3] and in assay [5] was “inactive” throughout. In assay [4], the call was inactive.
Turning to `NCC1OC(O[C@H]2[C@H](O)[C@@H](OC3C(O)C(N)CC(N)C3OC3OC(CO)C(O)C(O)C3N)O[C@@H]2CO)C(N)C(O)C1O` (stereo not given in full), the Potency entry in assay [1] and in assay [2] was “inactive” each time.
Consider `CC1(C)[C@@H](O)CC[C@]2(C)[C@H]3C(=O)C=C4[C@@H]5C[C@@](C)(C(=O)O)CC[C@]5(C)CC[C@@]4(C)[C@]3(C)CC[C@@H]12`, for which the Potency result in assay [1], in assay [3] and in assay [5] was “inactive” throughout. Besides, the Potency entry in assay [2] was “inactive and 8.91 µM (active)”. Also, the call in assay [4] and in assay [6] was inactive.
For `CC(=O)c1ccc(OCC(=O)N2CCCCC2)cc1`, the Potency result in assay [1], in assay [2], in assay [3] and in assay [5] was “inactive” in each case. For the same molecule, the result in assay [4] and in assay [6] was inactive.
With `O=C1NC(=O)c2c1c(-c1ccccc1)cc1[nH]c3ccc(O)cc3c21`, the Potency result in assay [1] and in assay [2] was “inactive” each time.
Turning to `Nc1nc(SCc2ccc([N+](=O)[O-])cc2)c2ncn([C@@H]3O[C@H](CO)[C@@H](O)[C@H]3O)c2n1`, the Potency entry in assay [1] and in assay [2] was “inactive” throughout.
With `c1ccc2sc(SN3CCOCC3)nc2c1`, the Potency in assay [1] is 20.2 µM (active). In assay [2], the Potency result is “inactive”.
The matching figures for `CC[C@H]1OC(=O)[C@H](C)[C@@H](O[C@H]2C[C@@](C)(OC)[C@@H](O)[C@H](C)O2)[C@H](C)[C@@H](O[C@@H]2O[C@H](C)C[C@H](N(C)C)[C@H]2O)[C@](C)(O)C[C@@H](C)C(=O)[C@H](C)[C@@H](O)[C@]1(C)O`: “inactive” and “inactive”.
As for `O=C(c1ccc(OCCCc2cnc[nH]2)cc1)C1CC1`, the Potency entry in assay [1] and in assay [2] was “inactive” each time.
With `CN(C)[C@@H]1C(=O)C(C(=O)NCN2CCCC2)=C(O)[C@@]2(O)C(=O)C3=C(O)c4c(O)cccc4[C@@](C)(O)C3C[C@@H]12` (stereo not given in full), the Potency result in assay [1] and in assay [2] was “inactive” in each case.
Regarding `CN(C)C(N)=NCCC[C@H](N)C(=O)O`, the Potency entry in assay [1] and in assay [2] was “inactive” in each case.
Regarding `NC[C@@H]1O[C@H](C23CC4CC(CC(C4)C2)C3)Cc2c1ccc(O)c2O`, the Potency entry in assay [1] and in assay [2] was “inactive” each time.
Turning to `CN(CCCOc1ccc(Cc2ccccc2)cc1)CCC(=O)O`, the Potency entry in assay [1], in assay [2], in assay [3] and in assay [5] was “inactive” each time. In assay [4], the result was inactive.
`Oc1cc(O)cc(/C=C/c2ccc(O)c(O)c2)c1`: the Potency entry in assay [1] and in assay [2] was “inactive” each time.
For `NO`, the Potency entry in assay [1] and in assay [2] was “inactive” each time.
For the molecule `COc1ccc(/C=C2\COc3ccc(C)cc3C2=O)cc1O`, the Potency result in assay [1] and in assay [2] was “inactive” each time.
`CNC(=O)[C@H]1O[C@@H](n2cnc3c(NCc4ccc(N)cc4)ncnc32)[C@H](O)[C@@H]1O`: the Potency entry in assay [1] and in assay [2] was “inactive” each time.
Turning to `NS(=O)(=O)C#Cc1ccccc1`, the Potency entry in assay [1] and in assay [2] was “inactive” each time.
Consider `O=C(O)/C=C\C(=O)O`, for which the Potency entry in assay [1] and in assay [2] was “inactive” throughout.
In the case of `O=C(O)CC[C@@H](C(=O)O)N1C(=O)c2ccccc2C1=O`, the Potency entry in assay [1] and in assay [2] was “inactive” each time.
Consider `O=C(Nc1ccc2[nH]ncc2c1)C1CCC1`, for which the Potency result in assay [1], in assay [2], in assay [3] and in assay [5] was “inactive” in each case. The result in assay [4] and in assay [6] was inactive.
Consider `COc1cc(/C=C/C(=O)N2CCN(CC(=O)N3CCCC3)CC2)cc(OC)c1OC`, for which the Potency result in assay [1], in assay [2], in assay [3] and in assay [5] was “inactive” each time. The result in assay [4] and in assay [6] was inactive.
Take `COc1cc(SC)ccc1C(=O)N1CCC(Cc2ccccc2)CC1`: the Potency entry in assay [1] and in assay [2] was “inactive” each time.
Take `CC(C)NC[C@@H](O)c1ccc(O)c(O)c1`: the Potency entry in assay [1] and in assay [2] was “inactive” throughout.
On to `CCNC(=O)[C@H]1O[C@@H](n2cnc3c(N)nc(NCCc4ccc(CCC(=O)O)cc4)nc32)[C@H](O)[C@@H]1O`, for which the Potency entry in assay [1], in assay [2], in assay [3] and in assay [5] was “inactive” in each case. Moreover, the result in assay [4] and in assay [6] was inactive.
Take `O=C(O)[C@H](O)[C@@H](O)[C@H](O)[C@H](O)CO`: the Potency result in assay [1] and in assay [2] was “inactive” throughout.
Regarding `O=C(O)Cc1cccc(-c2cc(CCCCCCc3ccc(O[C@H]4O[C@H](CO)[C@@H](O)[C@H](O)[C@@H]4O)c(-c4cccc(CC(=O)O)c4)c3)ccc2O[C@H]2O[C@H](CO)[C@@H](O)[C@H](O)[C@@H]2O)c1`, the results for the activity, negative = inhibition in assay [1] and in assay [5] were -5.05% [at 0.4 µM] (inactive) and 3.7% [at 0.464 µM] (inactive), respectively. Also, in assay [2], the activity change, negative = inhibition was -19% [at 0.409 µM] (inactive). The outcome in assay [3] was “inactive [at 0.464 µM]”. Moreover, in assay [4], the activity change, negative = thiol reactive is 33.1% [at 0.461 µM] (inactive). In addition, the redox activity (% of DA3003) in assay [6] was 1.45% [at 0.461 µM] (inactive).
